Most compounds without a hit are left out; they make up all but 4.3% or so of the library.
PfHsp40 rescue: restores yeast growth despite PfHsp40 toxicity | S. cerevisiae expressing PfHsp40, growth rescue, ATP luminescence | AID 504582 | growth rescue, % at 12.5 µM | actives 0.68% (n = 340,000); in the data active = growth rescue above about 28%, passing the limit was not always enough; inconclusive = no clear call, values can overlap the other calls;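 also: yeast W303a lacking pdr1 and pdr3 grown in galactose medium; growth measured after three days at 30 °C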
Autofluor counter: compound fluorescence in toxin protease inhibitor counterscreen | compound autofluorescence counterscreen, microsphere flow cytometry; stronger effect = higher value | fluorescence intensity (no concentration beside the values) | actives 3.1% (n = 360,000); in the data active = fluorescence intensity above about 16000; inconclusive = no clear call, values can overlap the other calls
MazEF act: increases E. coli MazEF RNase cleavage of RNA; FAM/BHQ RNA-DNA oligo cleavage fluorescence, 5 h; P0AE70; actives 0.32% (n = 350,000); AID 504720; activation, % at 20 µM; in the data active = activation above about 50%
Target sequence (P0AE70 whole entry, looked up): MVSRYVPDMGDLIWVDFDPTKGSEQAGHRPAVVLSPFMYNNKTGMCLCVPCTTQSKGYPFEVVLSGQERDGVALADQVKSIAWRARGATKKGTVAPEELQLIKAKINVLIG
BoNT A protease: inhibitors of Botulinum neurotoxin A light chain protease; multiplex microsphere protease substrate cleavage, flow cytometry; inhibition, % at 10 µM; actives 0.17% (n = 360,000); AID 588499
Anthrax LF prot: inhibitors of Bacillus anthracis lethal factor protease; P15917; actives 0.12% (n = 360,000); AID 588501; multiplex microsphere protease cleavage assay, LF; inhibition, % at 10 µM
BoNT F protease: inhibitors of Botulinum neurotoxin F light chain protease | inhibition, % at 10 µM | AID 588497 | Multiplex microsphere protease cleavage assay, flow cytometry | actives 0.22% (n = 360,000); in the data active = inhibition above about 35%, passing the limit was not always enough; inconclusive = no clear call, values can overlap the other calls
BoNTA LC inh 1: inhibitors of Botulinum neurotoxin A light chain protease; shares compounds with BoNT F protease; multiplex microsphere protease assay, flow cytometry; inhibition, % at 10 µM; actives 3% (n = 720); in the data active = inhibition above about 32%
BoNT-F LC CP1: BoNT/F light chain protease inhibition | shares compounds with BoNT F protease | multiplex microsphere protease cleavage assay, flow cytometry | inhibition, % at 10 µM | 720 tested, under 10 active; call rule not given here
LF protease CP1: inhibitors of Bacillus anthracis lethal factor protease. shares compounds with BoNT F protease. multiplex microsphere protease cleavage assay, LF. inhibition, % at 10 µM. 720 tested, under 10 active; call rule not given here
A number is an active result; - = inactive; ? = inconclusive; . = no result given. Rule as the data show it, unless noted: active = inhibition above about 30%; inconclusive = no clear call, values can overlap the other calls; inactive = below that.

SMILES	PfHsp40 rescue	Autofluor counter	MazEF act	BoNT A protease	Anthrax LF prot	BoNT F protease	BoNTA LC inh 1	BoNT-F LC CP1	LF protease CP1
COCCOc1cc2ncnc(N3CCC(C(=O)O)CC3)c2cc1OCCOC	-	-	-	?	-	?	.	.	.
COc1ccc(S(=O)(=O)N2CCN(C(=O)C3CCCO3)CC2)cc1 (stereo unspecified)	-	-	-	-	-	-	.	.	.
COc1ccc(C(CNC(=O)c2ccc(C)c(S(=O)(=O)N3CCOCC3)c2)N2CCCC2)cc1 (stereo unspecified)	-	-	-	-	-	-	.	.	.
CCCCN(C)C(=O)c1cc2cc3ccc(OC)cc3nc2s1	-	-	-	-	-	-	-	-	-
CC(=O)OCCN(CCCn1c(-c2ccncc2)nc2ccccc21)c1nc(CN2CCCCC2)cs1	-	-	-	-	-	-	.	.	.
COC(=O)C1Cc2ccccc2CN1S(=O)(=O)c1ccc(C)cc1 (stereo unspecified)	-	-	-	-	-	36	-	-	-
CC(C(=O)NCc1ccccc1Cl)n1cc([N+](=O)[O-])cn1 (stereo unspecified)	-	-	-	-	-	38	-	-	-
COc1ccccc1CN1CCSCC1	-	-	-	-	-	71	-	-	-
CCOc1cc2c(cc1OCC)C(c1ccc(OC)cc1)N(c1ccccc1)C(=O)C2 (stereo unspecified)	-	-	-	-	-	-	.	.	.
CCOc1cc(CNCCc2ccccc2F)ccc1OC	-	-	-	-	-	83	-	-	-
Cc1ccc2cc(C#N)c(N3CCN(C(=O)c4cccs4)CC3)nc2c1	-	-	-	-	-	40.0	-	-	-
N#CCN1CCC2(O)CCCCC2C1c1ccc2c(c1)OCO2 (stereo unspecified)	-	-	-	-	-	?	.	.	.
CCOC(=O)COc1ccc(S(=O)(=O)Nc2ccc3c(c2)OCO3)cc1	-	-	-	-	-	-	.	.	.
O=C(Nc1ccccc1C(=O)O)c1cccc(S(=O)(=O)Nc2ccc(Br)cc2)c1	-	-	-	-	-	-	-	-	-
O=C(c1nn2c(C(F)(F)F)cc(-c3cccs3)nc2c1Br)N1CCCc2ccccc21	-	-	-	47	-	-	-	-	-
CCOc1ccc(NC(=O)CSc2nnc(Cc3csc(C)n3)o2)cc1	-	-	-	-	-	-	.	.	.
O=C(O)c1ccc(NS(=O)(=O)c2cccc(C(=O)Nc3ccc(Br)cc3)c2)cc1	-	-	-	-	31	?	-	-	-
Cc1ccc(-c2csc3nc4c5ccccc5c(NCCCN(C)C)nn4c(=O)c23)cc1	-	-	-	36	-	-	-	-	-
Cc1nnc(SCC(=O)NC(C)(C)C)n1C1CCCCC1	-	-	-	-	-	40	-	-	-
Cc1nc2ccc([N+](=O)[O-])cc2c(=O)n1Cc1cccc(F)c1	-	-	-	-	60.4	85.3	-	-	-
O=C(COC(=O)C1CC2CCCC(C1)C2=O)Nc1ccccc1 (stereo unspecified)	-	-	-	-	-	-	.	.	.
Cc1ccc(-c2nnc(-c3cccnc3)o2)cc1	-	-	-	-	-	56	-	-	-
CCOC(=O)Nc1ccc2c(c1)N(C(=O)CN1CCN(CCO)CC1)c1ccccc1CC2	-	.	-	.	.	.	.	.	.
C[C@H]1CN([C@@H](C)CO)C(=O)CCCn2nncc2CO[C@H]1CN(C)C(=O)C1CC1	.	-	-	-	-	-	.	.	.
N=c1sc2ccccc2n1-c1ccccc1	-	-	-	32	-	-	-	-	-
SMILES	PfHsp40 rescue	Autofluor counter	MazEF act	BoNT A protease	Anthrax LF prot	BoNT F protease	BoNTA LC inh 1	BoNT-F LC CP1	LF protease CP1
CC(C)(C)C(=O)NN=C1CCC(c2ccccc2)CC1 (stereo unspecified)	-	-	-	-	-	-	.	.	.
CN1CCN(CC(=O)Nc2nnc(-c3cccs3)s2)CC1	-	-	-	-	-	36	-	-	-
COc1cc(-c2ncc3ccccn23)cc(OC)c1OC	-	-	-	-	-	-	-	-	-
O=C(O)C1C2C=CC(C2)C1C(=O)N1CCc2ccccc21 (stereo unspecified)	-	-	-	-	-	39	-	-	-
C=C1C(=O)OC2C=C(CO)C3OC3C3OC3(C)CC(OC(=O)/C(=C/C)COC(C)=O)C12 (stereo unspecified)	-	-	-	-	-	-	.	.	.
NNC(=O)C1SCCN1S(=O)(=O)c1ccc(Cl)cc1 (stereo unspecified)	-	-	-	-	-	-	.	.	.
COc1cccc(NC(=O)CN2C(=O)COc3ccc(S(=O)(=O)N4CCOCC4)cc32)c1	-	-	-	-	-	-	.	.	.
CN(CC(=O)Nc1cccc(F)c1)C(=O)c1cccnc1Sc1ccccc1Cl	-	?	-	38	-	-	-	-	-
Cc1ccc(C(=O)Nc2ccccc2C(=O)O)cc1S(=O)(=O)Nc1ccccc1	-	.	-	.	.	.	-	-	-
COc1ccc(N(C(=O)c2snc(C(N)=O)c2N)C(C(=O)NCC2CCCO2)c2ccc3ncccc3c2)cc1OC (stereo unspecified)	-	-	-	-	-	38	-	-	-
O=C(c1ccc2c(=O)n3c(nc2c1)CCCCC3)N1CCN(c2ccccc2)CC1	-	-	-	-	-	-	.	.	.
COc1ccc(C(CC(=O)Nc2cc(C)ccn2)N2Cc3ccccc3C2=O)cc1 (stereo unspecified)	-	-	-	-	-	110	-	-	-
Cc1ccc(S(=O)(=O)N2CCN(C3CC4CCC3C4)CC2)cc1 (stereo unspecified)	-	-	-	-	-	-	.	.	.
CC(C)N(Cc1ccccc1)C(=O)CC(=O)N(Cc1ccccc1)C(C)C	-	-	-	-	-	36	-	-	-
COc1ccc(C)cc1N(CC(=O)N1CCOCC1)S(C)(=O)=O	-	-	-	-	-	36	-	-	-
CCc1cc(=O)oc2cc(C)cc(OCC(=O)NCCCN3CCOCC3)c12	-	-	-	-	-	-	.	.	.
Cc1cc(C)nc(N2CCCC(C(=O)Nc3ccc4c(c3)OCCO4)C2)n1 (stereo unspecified)	-	-	-	-	-	-	.	.	.
Clc1ccc(-c2nc3ccccn3c2CN2CCOCC2)cc1	-	-	-	-	-	-	.	.	.
CCCCc1ccc(C(=O)NC(C(=O)O)C(C)C)cc1 (stereo unspecified)	-	-	-	31	-	40	-	-	-
O=C(CN1CCCC1c1cccs1)Nc1cccc(S(=O)(=O)N2CCCC2)c1 (stereo unspecified)	-	-	-	-	-	-	.	.	.
CC1Oc2ccccc2N(CC(=O)NC2CCCC2)C1=O (stereo unspecified)	-	-	-	-	-	35	-	-	-
COc1cc(OC)c(NC(=O)c2cncn2-c2ccc(F)cc2)cc1Cl	-	-	-	-	-	-	.	.	.
Cc1ccc(C)c(OCC(=O)Nc2ccc(S(=O)(=O)Nc3ncccn3)cc2)c1	-	-	-	-	-	-	.	.	.
CON(C)C(=O)/C=C/c1ccc([B-](F)(F)F)cc1	-	-	-	-	-	-	.	.	.
Cc1cc(-c2c(C(=O)N3CCOCC3)c(C)nn2-c2ccccc2)no1	-	-	-	-	34	?	-	-	-

Screening data deposited in PubChem by several laboratories.
